Screening data: PubChem BioAssay, several laboratories
HDAC3 inhib: human HDAC3 inhibition; O15379; 320,000 compounds, 0.15% hits; inhibition, % at 8.3 µM; AID 2718; recombinant HDAC3, fluorogenic peptide/trypsin coupled, fluorescence; in the data active = inhibition above about 26%, passing the limit was not always enough
NPR1 activator: GC-A (human) enzyme activation. P16066. HEK293 GC-A cells, cGMP TR-FRET, EC30 ANP; 0% at EC30 ANP, 100% saturating ANP. activation, % at 10 µM. 370,000 compounds, 0.14% hits; in the data active = activation above about 40%
GC-B act: GC-B (human) receptor activation | AID 1920062 | P20594 | HEK293-GC-B cells, CNP EC30, cGMP TR-FRET; 0% at EC30 CNP, 100% saturating CNP | activation, % at 10 µM | 370,000 compounds, 0.11% hits;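 active = activation at 10 µM reaching about 35% in either raw or pattern-adjusted values, limit read from the data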
ALR H2O2 inh: blocks human ALR sulfhydryl oxidase activity | inhibition, % (concentration not given with the values) | 290,000 compounds, 3.8% hits | purified ALR, DTT oxidation, H2O2 HRP-luminol luminescence;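 active = mean replicate inhibition above about 79%, with every replicate also reaching it, limit read from the data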
Target sequence (P55789 whole entry, looked up): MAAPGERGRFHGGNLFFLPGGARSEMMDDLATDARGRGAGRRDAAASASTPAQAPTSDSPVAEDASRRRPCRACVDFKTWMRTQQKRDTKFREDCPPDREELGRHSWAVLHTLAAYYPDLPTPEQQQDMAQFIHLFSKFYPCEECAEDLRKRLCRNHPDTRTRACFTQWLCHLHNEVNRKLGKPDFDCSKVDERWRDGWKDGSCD
* marks the source's active call; other numbers are inactive results. This is one part of a sample in which hits are shown more often than they occur.

COc1ccc(OC)c2c1C(=O)C(Cl)=C(Cl)C2=O was read as HDAC3 inhib -6, NPR1 activator 43*, GC-B act 22 and ALR H2O2 inh 1.
Screening COc1ccc(N2C(=O)CC(Nc3ccc(N4CCOCC4)cc3)C2=O)c(OC)c1 (stereo not given) returned HDAC3 inhib -6, NPR1 activator -6, GC-B act 1 and ALR H2O2 inh 98*.
`C[n+]1c2n(c3ccccc31)N=C(c1ccccc1)CS2` gave HDAC3 inhib 31*, NPR1 activator 7, GC-B act 0 and ALR H2O2 inh 89*.
For CCOc1ccc(NC(=O)CSc2nncc(=O)[nH]2)cc1 the results were HDAC3 inhib 1, NPR1 activator 3, GC-B act 3 and ALR H2O2 inh 99*.
`c1ccc(N2CCN(c3nc4cc5c(cc4s3)OCO5)CC2)cc1` gave HDAC3 inhib 5, NPR1 activator 1 and GC-B act -3.
For O=C(COC(=O)c1ccc(F)cc1)Nc1ccccc1N1CCOCC1 the results were HDAC3 inhib -3, NPR1 activator 2, GC-B act 2 and ALR H2O2 inh -1.
`COc1cc(NC(=O)CN2C(=O)C(c3ccccc3)=NC23CCCCCC3)cc(OC)c1` gave HDAC3 inhib -2, NPR1 activator 0, GC-B act 8 and ALR H2O2 inh 55.
Screening CC[n+]1c(-c2ccccc2)csc1Nc1c(C)n(C)n(-c2ccccc2)c1=O returned HDAC3 inhib 3, NPR1 activator 0, GC-B act -2 and ALR H2O2 inh 99*.
For O=C1ON=C(c2ccccc2)/C1=C/c1ccccc1 the results were HDAC3 inhib 1, NPR1 activator 1 and GC-B act 6.
For O=S(=O)(O)c1ccc(N2N=C(c3ccccc3)CC2c2ccccc2)cc1 (stereo not given) the results were HDAC3 inhib -232, NPR1 activator 11, GC-B act 3 and ALR H2O2 inh 99*.
`O=C(CNC(=O)c1ccccc1)NCC(=O)OCC(=O)c1ccc([N+](=O)[O-])cc1` gave HDAC3 inhib 4, NPR1 activator 2, GC-B act 2 and ALR H2O2 inh 97*.
For CC(C)/C(=N\NS(=O)(=O)c1ccc(Br)cc1)c1cccs1 the results were HDAC3 inhib 1, NPR1 activator -1, GC-B act 0 and ALR H2O2 inh 80*.
For CC1=CC(C2CC(=O)N(c3ccc(C)cc3)C2=O)CC2C(=O)N(c3ccc(C)cc3)C(=O)C12 (stereo not given) the results were HDAC3 inhib 3, NPR1 activator -1 and GC-B act -1.
`O=Cc1c(Cl)nc2ccccn2c1=O` gave HDAC3 inhib -2, NPR1 activator 1, GC-B act -3 and ALR H2O2 inh 48.
`Cc1cc(C(=O)NNC(=S)Nc2cccc(C(F)(F)F)c2)nn1C` gave HDAC3 inhib -7, NPR1 activator 1, GC-B act -4 and ALR H2O2 inh 51.
For COc1ccc(OC)c(S(=O)(=O)Nc2cccc3ccc(O)cc23)c1 the results were HDAC3 inhib 1, NPR1 activator 0, GC-B act -5 and ALR H2O2 inh 50.
O=C(Nc1c(-c2ccccc2)nc2ncccn12)C1CC1 was read as NPR1 activator 7 and GC-B act -1.
`CCOC(=O)CNc1nnc(SCC(=O)OCC)[nH]c1=O` gave HDAC3 inhib 17, NPR1 activator -1, GC-B act -1 and ALR H2O2 inh 100*.
CC(=O)N1CCN(CC(=O)Nc2ccc(Cl)c(S(=O)(=O)N(C)C)c2)CC1 was read as HDAC3 inhib -4, NPR1 activator -2, GC-B act 3 and ALR H2O2 inh -7.
`CN(CC(=O)Nc1ccccc1Br)C(=O)c1cc(S(=O)(=O)N(C)C)ccc1N1CCCC1` gave HDAC3 inhib 24, NPR1 activator 1, GC-B act -4 and ALR H2O2 inh -6.
`CC(=O)Nc1cccc(NC(=O)CSc2ncc(-c3ccccc3)[nH]2)c1` gave HDAC3 inhib -4, NPR1 activator -9, GC-B act -7 and ALR H2O2 inh 99*.
CC(Nc1ccc2c(c1)OCCO2)C(=O)N1c2ccccc2CC1C (stereo not given) was read as HDAC3 inhib -13, NPR1 activator -5, GC-B act 2 and ALR H2O2 inh 98*.
For O=C(N/N=C/c1ccc(O)cc1)c1cccc(N/N=C/c2ccc(O)cc2)c1 the results were HDAC3 inhib 7, NPR1 activator -5 and GC-B act -2.
`COc1ccc(CNc2nc3ccccc3n2CCN2CCOCC2)cc1` gave HDAC3 inhib 3, NPR1 activator -4, GC-B act 5 and ALR H2O2 inh 94*.
`Cc1ccc(CN(C)CCc2ccccn2)cc1` gave HDAC3 inhib -5, NPR1 activator -3, GC-B act -2 and ALR H2O2 inh 96*.
`CC(C)Oc1ccc(CN2CCC2(C)C(=O)Nc2ccc(Cl)c(Cl)c2)cc1` (stereo not given) gave NPR1 activator -4 and GC-B act 4.
Screening O=C1CC(N2CCc3ccccc32)C(=O)N1c1ccccc1 (stereo not given) returned HDAC3 inhib -8, NPR1 activator -1, GC-B act 1 and ALR H2O2 inh 99*.
Screening CSc1ccc(/C=C/C(=O)N2CCCN(C)CC2)cc1 returned HDAC3 inhib -12, NPR1 activator -2, GC-B act 8 and ALR H2O2 inh 99*.
CCSc1nnc(NC(=O)c2ccccc2C)s1 was read as HDAC3 inhib 14, NPR1 activator 0, GC-B act 0 and ALR H2O2 inh 12.
COc1cccc(CNC(=O)c2ccc(C3SCCS3)cc2)c1 was read as HDAC3 inhib -1, NPR1 activator -3, GC-B act -8 and ALR H2O2 inh 91*.
Screening O=C(CN1CCN(S(=O)(=O)c2cc(Cl)ccc2Cl)CC1)Nc1ccc2c(c1)OCCO2 returned HDAC3 inhib 1, NPR1 activator -6 and GC-B act -6.
Screening Cc1cc(NS(=O)(=O)c2ccccc2)c(C)c(Cl)c1O returned HDAC3 inhib 0, NPR1 activator -5, GC-B act 4 and ALR H2O2 inh 100*.
O=S(=O)(c1ccc2c(c1)CCCN2)N1CCCC1 was read as HDAC3 inhib -2, NPR1 activator -2 and GC-B act 4.
For CSc1ccc(-c2nc(CSCC(=O)N3CCOCC3)c(C)o2)cc1 the results were HDAC3 inhib 12, NPR1 activator 2, GC-B act 6 and ALR H2O2 inh 98*.
For CC(C)(C)c1ccc(/C=C2\CCn3c2nc2cc(C(=O)O)ccc2c3=O)cc1 the results were HDAC3 inhib 4.
COc1cccc(NC(=O)CSc2nc(O)c(C)c(=O)n2-c2ccc(C)cc2)c1 was read as HDAC3 inhib -6, NPR1 activator 0, GC-B act 0 and ALR H2O2 inh 98*.
For O=C(CSc1cccc[n+]1[O-])Nc1ccc2c(c1)OCCO2 the results were HDAC3 inhib -3, NPR1 activator 3, GC-B act 1 and ALR H2O2 inh 87*.
